# Results: PubChem BioAssay (NCATS)
# Inconclusive results are not listed. A call without a number means that no potency is given here. The source made the active and inactive calls. Calls follow the shape of the dose curve; as a rule, active = well fitted inhibition curve with a large enough effect; inconclusive = small, poorly fitted or top-dose-only effect; inactive = flat fitted curve, though single readings scatter.
# Assay: qHTS to identify inhibitors of the type 1 interferon - major histocompatibility complex class I in skeletal muscle: primary screen against the NCATS Pharmaceutical Collection (AID 1347407);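 also: luminescence of HiBiT knocked into endogenous HLA-B as interferon-induced MHC class I level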
# Conditions: human skeletal muscle cells, IFN-b-induced MHC-I HiBiT luminescence, 24 h; series mostly up to 45.9 µM
# Procedure, shortened: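 HLA-B HiBiT myoblasts, dexamethasone-free growth medium + 4 ng/ml IFN-b; compounds pinned 1 h after seeding, […] from 46 uM; 24 h, 37 C, 5% CO2; lytic HiBiT detection, 10 min RT, luminescence.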
# Potency is read from the fitted curve at half-maximal effect.
row,Structure (SMILES),Potency
1,Cc1c(C(N)=O)cc([N+](=O)[O-])cc1[N+](=O)[O-],inactive
2,Oc1cc(O)c2c(c1)O[C@H](c1ccc(O)c(O)c1)[C@H](O)C2,inactive
3,CCCCc1nc(Cl)c(CO)n1Cc1ccc(-c2ccccc2-c2nn[nH]n2)cc1,inactive
4,CCN(CC)C(=O)N1CCN(C)CC1,inactive
5,CC(Cc1ccccc1)(NC(=O)CN)c1ccccc1 (centres undefined),inactive
6,CC(C)=CCC1C(=O)N(c2ccccc2)N(c2ccccc2)C1=O,18.7 µM (active)
7,COc1c2occc2c(OC)c2c(=O)cc(C)oc12,inactive
8,O=C(CCCN1CCC(O)(c2ccc(Br)cc2)CC1)c1ccc(F)cc1,inactive
9,CCOC(=O)COc1ccc2c(C)c(CCN(CC)CC)c(=O)oc2c1Cl,21 µM (active)
10,OC[C@H]1O[C@H](O[C@]2(CCl)O[C@H](CCl)[C@@H](O)[C@@H]2O)[C@H](O)[C@@H](O)[C@H]1Cl,inactive
11,CC1(C)O[C@@H]2C[C@H]3[C@@H]4C[C@H](F)C5=CC(=O)CC[C@]5(C)[C@H]4[C@@H](O)C[C@]3(C)[C@]2(C(=O)CO)O1,inactive
12,C[C@H](O)C(=O)Nc1c(I)c(C(=O)NC(CO)CO)c(I)c(C(=O)NC(CO)CO)c1I,inactive
13,OC(CCN1CCCCC1)(c1ccccc1)c1ccccc1,inactive
14,CC(O)(P(=O)(O)O)P(=O)(O)O,inactive
15,CCCCOc1ccc(OCCCN2CCOCC2)cc1,inactive
16,O=C1OCCN1/N=C/c1ccc([N+](=O)[O-])o1,inactive
17,CC(C)(CO)[C@@H](O)C(=O)NCCCO,inactive

row,Structure (SMILES),Potency
1,Oc1c(I)cc(Cl)c2cccnc12,inactive
2,CC(=O)[C@H]1CC[C@H]2[C@@H]3C[C@H](C)C4=CC(=O)CC[C@]4(C)[C@H]3[C@@H](O)C[C@]12C,inactive
3,C#C[C@]1(O)CC[C@H]2[C@@H]3CCc4cc(OC5CCCC5)ccc4[C@H]3CC[C@@]21C,inactive
4,C=C1C[C@H]2[C@@H]3C=C(C)C4=CC(=O)CC[C@]4(C)[C@H]3CC[C@]2(C)[C@@]1(OC(C)=O)C(C)=O,inactive
5,Cc1nc2n(c(=O)c1CCN1CCC(c3noc4cc(F)ccc34)CC1)CCC[C@H]2O,inactive
6,CCN(CC)C(=O)/C(C#N)=C/c1cc(O)c(O)c([N+](=O)[O-])c1,inactive
7,N[C@H](Cc1c[nH]c2ccccc12)C(=O)O,inactive
8,C=CCc1ccc(O)c(OC)c1,inactive
9,O=C1c2ccccc2C(=O)C1c1ccccc1,inactive
10,CC1(C)OC[C@@H](COC(=O)CCc2ccc(OC[C@@H](O)CNCCNC(=O)N3CCOCC3)cc2)O1,inactive
11,NC(CO)(CO)CO,inactive
12,CCCCC1=NC2(CCCC2)C(=O)N1Cc1ccc(-c2ccccc2-c2nn[nH]n2)cc1,inactive
13,CCN(CC)CCNC(=O)COc1ccc(Cl)cc1,inactive
14,CC(=O)Oc1ccc(C(=C2CCCCC2)c2ccc(OC(C)=O)cc2)cc1,inactive
15,O=c1[nH]c(=O)n([C@H]2CCCO2)cc1F,inactive
16,CCOc1ccc2nc3cc(N)ccc3c(N)c2c1,inactive
17,Nc1ccc(C(=O)O)cc1,inactive
